Measured values as given in PubChem BioAssay.
Activity calls are given as the source filed them. How the calls were made is not given here.

What follows are compounds tested against Protein kinase 7 (PK7), Plasmodium falciparum 3D7 (PF3D7_0213400) (UniProt Q7YTF7) (assay: inhibition of Plasmodium PK7 catalytic activity – biochemical, TCAMS antimalarial set, Kinase-Glo luminescence (AID 1159587)). Conditions: recombinant PfPK7, Kinase-Glo ATP depletion luminescence.
Chain of Protein kinase 7 (PK7), Plasmodium falciparum 3D7 (PF3D7_0213400) (Q7YTF7 1-343): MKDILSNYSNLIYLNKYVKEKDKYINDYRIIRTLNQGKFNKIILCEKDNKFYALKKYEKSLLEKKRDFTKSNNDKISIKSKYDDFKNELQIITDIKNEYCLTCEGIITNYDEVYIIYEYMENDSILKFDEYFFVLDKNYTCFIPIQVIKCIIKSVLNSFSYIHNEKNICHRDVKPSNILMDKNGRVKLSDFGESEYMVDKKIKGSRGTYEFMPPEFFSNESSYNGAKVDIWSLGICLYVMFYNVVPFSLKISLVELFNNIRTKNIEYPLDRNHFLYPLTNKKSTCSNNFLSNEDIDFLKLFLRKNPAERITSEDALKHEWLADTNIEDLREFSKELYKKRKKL

outcome, inactive:
CCN(CCCN1CCCCC1)c1cc(C)nc(Nc2cc(Cl)ccc2C)n1, O=C(Nc1ccc(Cl)cn1)c1sc2ccccc2c1O, Nc1c(Cl)cc(C(O)CNCCCCCCOCCc2ccc(CO)s2)cc1Cl (stereo not given), COc1ccccc1C(C)NCC(=O)Nc1ccccc1Sc1ccccc1 (stereo not given), COc1ccccc1/C=C/C(=O)N(C)C1CCN(CCCCCNC(=O)/C=C/c2ccc(Cl)c(Cl)c2)C1 (stereo not given), CC(C)C[C@H](Nc1ccnc(NCC2CCCCC2)n1)C(=O)Nc1ccccc1, CC(=O)C=C1CC(=O)N(C[C@@H](O)[C@H]2O[C@@H]3OC(C)(C)O[C@@H]3[C@H]2O)c2ccccc2N1, Cc1noc(C)c1-c1cccc(CNCc2ccc(-c3cccc(-c4nc5ccccc5[nH]4)c3)cc2)c1, CCNc1cc(C(=O)N[C@@H](Cc2ccccc2)[C@H](O)CNC(CC)c2cccc(Cl)c2)cc(N2CCCC2=O)c1 (stereo not given in full), CC(C)(C)NC(=O)C(c1ccc(F)cc1)N(C(=O)c1ccc(CN2CCOCC2)o1)c1ccc(C2CCCCC2)cc1 (stereo not given), Cc1noc(C)c1-c1cccc(CNCc2ccc(-c3ccc(-c4nc5ccc(F)cc5[nH]4)cc3)cc2)c1, O=C1OC2(CCN(C(=O)c3ccc(-n4cnnn4)cc3)CC2)CN1Cc1ccc(Cl)c(Cl)c1, CC(C)(C)C1CCC(C(=O)c2ccc3ccccc3c2O)CC1 (stereo not given), CCN(CC)CCN(Cc1ccc(-c2ccc(C(F)(F)F)cc2)cc1)C(=O)Cn1c(CCc2cccc(F)c2F)cc(=O)c(C)c1C, O=C(CCc1cccnc1)Nc1cccc(-c2ccc(-c3nc4ccc(C(F)(F)F)cc4[nH]3)s2)c1, CCCNC(=O)Nc1ccc(N(C)c2ccnc(NC3CC3)n2)cc1, NCCCNc1ccc(-c2ccc(NC(=O)Nc3cc(C(F)(F)F)ccc3F)cc2)cn1, Cc1cccc(CN2CCCN(Cc3cccc(C(=O)Nc4ccc(C(C)(C)C)cc4)c3)CC2)c1, CCn1ccc2c(N3CCCC3=O)cc(C(=O)N[C@@H](Cc3ccccc3)[C@H](O)CNC3CCCCC3)cc21, Cc1ccccc1C(=O)Nc1cccc(-c2nc3ncccn3c2C)c1, O=S(=O)(Nc1ccc(CCN2CCCCC2CCN2CCCC2)cc1)c1cccc2cccnc12 (stereo not given), Cc1cccc2[nH]c(-c3ccc(-c4ccc(CN5CCOCC5)cc4)cc3)nc12, CC(CN1CCN(C)CC1)C(=O)Nc1cccc(-c2cccc(-c3nc4ccccc4[nH]3)c2)c1 (stereo not given), NC(N)=NCCCN(Cc1ccccc1)c1ccccc1, OCCN1CCN(C(=S)Nc2ccccc2)CC1
